# Test results from PubChem BioAssay (NCATS).
# Results filed as inconclusive are left out. Activity calls are given as the source filed them. The call rests on the fitted dose curve; in most records, active means well fitted curve in the direction sought with a large enough effect; inconclusive means small, poorly fitted or top-dose-only effect, or another doubt; inactive means no such curve, though single readings can be large; an effect the other way counts as inactive or inconclusive.
# Experiment: qHTS to identify inhibitors of the type 1 interferon - major histocompatibility complex class I in skeletal muscle: primary screen against the NCATS LOPAC collection (AID 1347405);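 further: human myoblasts with HiBiT tag on endogenous HLA-B stimulated by IFN-beta; lytic HiBiT luminescence reporting HLA-B protein level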; further: potency means the concentration at half of the fitted maximal effect; on activity change, negative = inhibition: on the % scale 0 is the no-effect control and ±100 the full control effect
# Details: iHSKM muscle cells, IFN-b-induced MHC-I HiBiT luminescence, 24 h; series mostly up to 45.9 µM; activity change, negative = inhibition: at the top concentration
# In short: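 IFN-beta-stimulated (4 ng/ml) HLA-B HiBiT knock-in myoblasts, compound-treated 24 hrs up to 46 uM final; signal via LgBiT complementation and furimazine luminescence.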
SMILES,"activity change, negative = inhibition",Potency
c1ccc(CN2CCC3(CCCc4ccccc43)CC2)cc1,-8.66% (inactive),
CCN(CC)CCOC(=O)c1cc(Cl)c(N)cc1OC,0.268% (inactive),
COc1ccccc1N1CCN(CCN(C(=O)c2ccc(F)cc2)c2ccccn2)CC1,-4.07% (inactive),
CN1CCCC1CCOC(C)(c1ccccc1)c1ccc(Cl)cc1 (stereo unspecified),-18.1% (inactive),
Cc1ccc2c(c1)C(N1CCN(C)CC1)=Nc1cccnc1N2,2.14% (inactive),
CCCCCCCCCCCCCCSCC(=O)O,3.56% (inactive),
CCCCCC[C@@H]([C@@H](C)O)n1cnc2c(N)ncnc21,-5.76% (inactive),
CC1CCN(CC[C@H]2CCCN2S(=O)(=O)c2cccc(O)c2)CC1,-12.7% (inactive),
CC1CNCCN1S(=O)(=O)c1cccc2cnccc12 (stereo unspecified),0.85% (inactive),
COc1ccc(CCn2nnnc2C2(c3ccc(C)cc3)CC2)cc1,-5.83% (inactive),
O=C(O)c1cc2cc(F)ccc2[nH]1,-2.57% (inactive),
OCC1NCC(O)C(O)C1O (stereo unspecified),3.59% (inactive),
N[C@H](C(=O)O)c1cc(O)cc(O)c1,-9.83% (inactive),
C[C@]12C=CC(=O)C=C1CC[C@@H]1C2=CC[C@]2(C)[C@@H](C(=O)CN3CCN(c4cc(N5CCCC5)nc(N5CCCC5)n4)CC3)CC[C@@H]12,-13.5% (inactive),
CCCCS(=N)(=O)CC[C@H](N)C(=O)O (stereo partly specified),-1.48% (inactive),
COc1cc(CNC(=O)CCCCCCC(C)C)ccc1O,-4.33% (inactive),
c1ccc2c(c1)CCC[C@H]2Nc1nc2ccccc2[nH]1,-22.6% (inactive),
Oc1cc2c(cc1O)C(c1ccccc1)CNCC2 (stereo unspecified),0.0043% (inactive),
Nc1ncnc2c1nc(Sc1ccc(Cl)cc1)n2[C@H]1OC2COP(=O)(O)O[C@@H]2C1O (stereo partly specified),1.54% (inactive),

SMILES,"activity change, negative = inhibition",Potency
O=[N+]([O-])c1cccc2cn[nH]c12,-5.55% (inactive),
COc1ccc2c(c1)CCC1C2CC[C@@]2(C)C1CC[C@@H]2NCCCCCCN1C(=O)C=CC1=O (stereo partly specified),-5.86% (inactive),
CC(C)C[C@H](NC(=O)C1OC1C(=O)O)C(=O)NCCCCN=C(N)N (stereo partly specified),48.1% (inactive),
CC[N+](CC)(CC)CC(=O)Nc1c(C)cccc1C,0.129% (inactive),
C=CC[C@H](N)C(=O)O,6.2% (inactive),
N[C@@H](Cc1ccc(O)c(I)c1)C(=O)O,-14.1% (inactive),
CN1CCC2(CCN3CCc4c(oc5ccccc45)C3C2)N(C)C1=O (stereo unspecified),-16.4% (inactive),
CC(N)(Cc1ccc(O)c(O)c1)C(=O)O (stereo unspecified),-2.08% (inactive),
CNCCc1cnc(CCC(c2ccccc2)c2ccccc2)[nH]1,-23.9% (inactive),
CN1C2CCC1CC(OC(c1ccccc1)c1ccccc1)C2 (stereo unspecified),-1.17% (inactive),
CCN1C(=O)C=CC1=O,-4.26% (inactive),
N[C@@H](Cc1c[nH]c2ccccc12)C(=O)O,-4.6% (inactive),
COCc1nc2c([nH]1)c(=O)n(C)c(=O)n2CC(C)C,4.95% (inactive),
NC1(C(=O)O)CC1,3.1% (inactive),
CCSC(=N)N,-4.2% (inactive),
COc1ccccc1N1CCN(CCCCN2C(=O)c3ccccc3C2=O)CC1,3.81% (inactive),
COc1ccc(-c2cc3ncc(C)n3c(Nc3ncccc3C(N)=O)n2)cc1OC,,3.16 µM (active)
Cc1nc(N=Nc2cc(S(=O)(=O)O)c3cc([N+](=O)[O-])cc(S(=O)(=O)O)c3c2)c(COP(=O)(O)O)c(C=O)c1O,,15.8 µM (active)
NS(=O)(=O)c1cccc2c1c([N+](=O)[O-])cc1nc(O)c(O)nc12,-5.32% (inactive),

# Experiment: qHTS for inhibitors of adenylyl cyclases using a fission yeast platform: a pilot screen against the NCATS LOPAC library (AID 1347410);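 further: plate controls were DMSO vehicle for no effect and DPI positive control for full effect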
# Details: S. pombe CHP2027, fbp1-GFP fluorescence, 18 h, yeast expressing mammalian AC9 and human GNAS; series mostly up to 57.5 µM; activity, positive = inhibition (GFP gain): at the top concentration
# In short: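 Read-out: fbp1-GFP fluorescence by laser scanning cytometry (488 nm laser), a gain of signal when AC/cAMP-PKA signalling is inhibited. Strain CHP2027 expressing AC9, GNAS and PDE4D2; compounds at up to 57 µM; 18 h, 30C.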
row,SMILES,"activity, positive = inhibition (GFP gain)"
1,c1ccc(CN2CCC3(CCCc4ccccc43)CC2)cc1,-0.438% (inactive)
2,CCN(CC)CCOC(=O)c1cc(Cl)c(N)cc1OC,0.179% (inactive)
3,COc1ccccc1N1CCN(CCN(C(=O)c2ccc(F)cc2)c2ccccn2)CC1,-0.438% (inactive)
4,CN1CCCC1CCOC(C)(c1ccccc1)c1ccc(Cl)cc1 (stereo unspecified),-0.438% (inactive)
5,Cc1ccc2c(c1)C(N1CCN(C)CC1)=Nc1cccnc1N2,-0.058% (inactive)
6,CCCCCCCCCCCCCCSCC(=O)O,-0.438% (inactive)
7,CCCCCC[C@@H]([C@@H](C)O)n1cnc2c(N)ncnc21,-0.438% (inactive)
8,CC1CCN(CC[C@H]2CCCN2S(=O)(=O)c2cccc(O)c2)CC1,-0.438% (inactive)
9,CC1CNCCN1S(=O)(=O)c1cccc2cnccc12 (stereo unspecified),-0.438% (inactive)
10,COc1ccc(CCn2nnnc2C2(c3ccc(C)cc3)CC2)cc1,0.791% (inactive)
11,O=C(O)c1cc2cc(F)ccc2[nH]1,-0.438% (inactive)
12,OCC1NCC(O)C(O)C1O (stereo unspecified),-0.438% (inactive)
13,N[C@H](C(=O)O)c1cc(O)cc(O)c1,-0.438% (inactive)
14,C[C@]12C=CC(=O)C=C1CC[C@@H]1C2=CC[C@]2(C)[C@@H](C(=O)CN3CCN(c4cc(N5CCCC5)nc(N5CCCC5)n4)CC3)CC[C@@H]12,-0.438% (inactive)
15,CCCCS(=N)(=O)CC[C@H](N)C(=O)O (stereo partly specified),0.545% (inactive)
16,COc1cc(CNC(=O)CCCCCCC(C)C)ccc1O,-0.438% (inactive)
17,c1ccc2c(c1)CCC[C@H]2Nc1nc2ccccc2[nH]1,-0.438% (inactive)
18,Oc1cc2c(cc1O)C(c1ccccc1)CNCC2 (stereo unspecified),-0.438% (inactive)
19,Nc1ncnc2c1nc(Sc1ccc(Cl)cc1)n2[C@H]1OC2COP(=O)(O)O[C@@H]2C1O (stereo partly specified),0.48% (inactive)

row,SMILES,"activity, positive = inhibition (GFP gain)"
1,O=[N+]([O-])c1cccc2cn[nH]c12,1.51% (inactive)
2,COc1ccc2c(c1)CCC1C2CC[C@@]2(C)C1CC[C@@H]2NCCCCCCN1C(=O)C=CC1=O (stereo partly specified),0.0534% (inactive)
3,CC(C)C[C@H](NC(=O)C1OC1C(=O)O)C(=O)NCCCCN=C(N)N (stereo partly specified),-0.438% (inactive)
4,CC[N+](CC)(CC)CC(=O)Nc1c(C)cccc1C,0.763% (inactive)
5,C=CC[C@H](N)C(=O)O,-0.438% (inactive)
6,N[C@@H](Cc1ccc(O)c(I)c1)C(=O)O,-0.438% (inactive)
7,CN1CCC2(CCN3CCc4c(oc5ccccc45)C3C2)N(C)C1=O (stereo unspecified),-0.438% (inactive)
8,CC(N)(Cc1ccc(O)c(O)c1)C(=O)O (stereo unspecified),-0.438% (inactive)
9,CNCCc1cnc(CCC(c2ccccc2)c2ccccc2)[nH]1,0.206% (inactive)
10,CN1C2CCC1CC(OC(c1ccccc1)c1ccccc1)C2 (stereo unspecified),-0.438% (inactive)
11,CCN1C(=O)C=CC1=O,0.188% (inactive)
12,N[C@@H](Cc1c[nH]c2ccccc12)C(=O)O,-0.0534% (inactive)
13,COCc1nc2c([nH]1)c(=O)n(C)c(=O)n2CC(C)C,-0.438% (inactive)
14,NC1(C(=O)O)CC1,-0.438% (inactive)
15,CCSC(=N)N,-0.438% (inactive)
16,COc1ccccc1N1CCN(CCCCN2C(=O)c3ccccc3C2=O)CC1,-0.438% (inactive)
17,COc1ccc(-c2cc3ncc(C)n3c(Nc3ncccc3C(N)=O)n2)cc1OC,-0.438% (inactive)
18,Cc1nc(N=Nc2cc(S(=O)(=O)O)c3cc([N+](=O)[O-])cc(S(=O)(=O)O)c3c2)c(COP(=O)(O)O)c(C=O)c1O,-0.438% (inactive)
19,NS(=O)(=O)c1cccc2c1c([N+](=O)[O-])cc1nc(O)c(O)nc12,-0.438% (inactive)
